About 83,000 compounds went through this panel and 20% of them were active in at least one assay; those are over-represented in the sample as a whole.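 Cells were grown in 96-well plates and exposed to the test compound at a single concentration for 48 hours; results are reported as percent growth, with values below 10 considered active.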 Unmarked numbers belong to inactive results. Calls of active or inactive are those of the source.
Assays:
Assay in all cases: NCI-60 one-dose screen, 48 h (100 = growth as untreated, 0 = no growth, -100 = all killed)
RPMI-8226 leukemia = conditions: 10 µM unless noted
OVCAR-8 ovarian = conditions: 10 µM unless noted
OVCAR-5 ovarian = conditions: 10 µM unless noted
OVCAR-4 ovarian = conditions: 10 µM unless noted
IGROV1 ovarian = conditions: 10 µM unless noted
OVCAR-3 ovarian = conditions: 10 µM unless noted
HS 578T breast = conditions: 10 µM unless noted
NCI/ADR-RES ovarian = conditions: 10 µM unless noted
T-47D breast = conditions: 10 µM unless noted
BT-549 breast = conditions: 10 µM unless noted
MDA-MB-435 melanoma = conditions: 10 µM unless noted
SW-620 colon = conditions: 10 µM unless noted
MCF7 breast = conditions: 10 µM
HCT-116 colon = conditions: 10 µM unless noted
HCC-2998 colon = conditions: 10 µM unless noted
KM12 colon = conditions: 10 µM unless noted

| SMILES | growth (RPMI-8226 leukemia) | growth (OVCAR-8 ovarian) | growth (OVCAR-5 ovarian) | growth (OVCAR-4 ovarian) | growth (IGROV1 ovarian) | growth (OVCAR-3 ovarian) | growth (HS 578T breast) | growth (NCI/ADR-RES ovarian) | growth (T-47D breast) | growth (BT-549 breast) | growth (MDA-MB-435 melanoma) | growth (SW-620 colon) | growth (MCF7 breast) | growth (HCT-116 colon) | growth (HCC-2998 colon) | growth (KM12 colon) |
| --- | --- | --- | --- | --- | --- | --- | --- | --- | --- | --- | --- | --- | --- | --- | --- | --- |
| Cc1cccc2c(=O)c3c(sc12)c(N1CCNCC1)nc1ccccc13 | 7.41% (active) | 83.9% | 90.2% | 73.9% | 33.6% | 63.7% | 73% | 83.1% | 86.9% | 80% | 62.5% | 27.6% | 26.7% | 26.9% | 47.5% | 51.3% |
| Clc1ccc(COc2ccc(Nc3ncnc4onc(-c5ccccc5)c34)cc2)cc1 | 74.8% | 92.2% | 92.8% | 7.69% (active) | 83.4% | 92.8% | 82.1% | 77% | 77% | 89.1% | 73.1% | 68.1% | 75.9% | 72.1% | 106% | 88.9% |
| Cc1ccc2c(n1)C(=O)C(Oc1ccc(Br)cc1)=CC2=O | 78.7% | 92.3% | 114% | 94.5% | 104% | 84.2% | 100% | 95.8% | 59.2% | 86.5% | 101% | 94% | 85.6% | 87.3% | 101% | 102% |
| O=c1c(-c2nc3ccccc3[nH]2)cc2ccccc2n1Cc1cn(Cc2ccc(N3CCOCC3)cc2)nn1 | 80.4% | 37.4% | 77.3% | 6.82% (active) | 40% | 83.5% | 74.7% | 68.8% | 71.4% | 45.9% | 76.6% | 70.7% | 56.8% | 83.6% | 93.2% | 87.3% |
| COc1cc(/C=C2\CCC/C(=C\c3cc(CN4CCCCC4)c(O)c(OC)c3)C2=O)cc(CN2CCCCC2)c1O | 55.5% | 80.6% | 114% | 60.9% | 88.2% | 65.2% | 81.4% | 87.2% | 104% | 103% | 76.8% | 71.4% | 52.5% | 60.1% | 103% | 73.7% |
| COc1cc2nc(NC3CCCC3)nc(NC3CCN(C(C)C)CC3)c2cc1OC | -10.7% (active) | 89.7% | 107% | 69% | 82% | 89.4% | 79.6% | 101% | 17.4% | 76.7% | -34.3% (active) | 59.2% | 39.8% | 66.5% | 29.6% | 79.2% |
| CCCCN1CCN(c2ccc3nc(-c4ccc5nc(-c6ccc(C(F)(F)F)cc6)[nH]c5c4)[nH]c3c2)CC1 | -35.3% (active) | -40.5% (active) | -89.2% (active) | -84.2% (active) | -82.3% (active) | -96.7% (active) | -64.3% (active) | 54.8% | -37.3% (active) | -53.2% (active) | -85.3% (active) | -76.9% (active) | -74.3% (active) | -70.7% (active) | -84% (active) | -88.3% (active) |
| O=C1/C(=C\c2ccc[nH]2)c2ccccc2N1c1ccccc1 | 94.4% | 102% | 87.9% | 67.7% | 84.5% | 112% | 92.3% | 90.2% | 64.9% | 78.9% | 108% | 97% | 19.5% | 95.1% | 93.6% | 95.7% |
| O=c1c(-c2nc3ccccc3[nH]2)cc2ccccc2n1Cc1cn(Cc2ccc(F)cc2)nn1 | 16.7% | 28.5% | -20.5% (active) | 43.5% | 9.95% (active) | 3.02% (active) | -6.42% (active) | 31.7% | 42.3% | 22.4% | -37% (active) | 22.1% | 14.5% | -13.5% (active) | -14.5% (active) | 9.74% (active) |
| COc1cc(/C=C2\Oc3cc(OCCCN4CCCC4)ccc3C2=O)cc(OC)c1 | 49.4% | 56.4% | 89.4% | 75.2% | 51% | -34.6% (active) | 70.2% | 80.8% | 88.8% | 78.3% | 78.9% | 5.52% (active) | 4.85% (active) | -67.3% (active) | 75.7% | 26.3% |
| COc1cc(/C(C#N)=C/c2nc3c(N4CCOCC4)nc(Cl)nc3n2C)cc(OC)c1OC | 7.11% (active) | 21.8% | 34.6% | 21.9% | 8.43% (active) | 0.593% (active) | 0.385% (active) | 8.53% (active) | 33.9% | 20.7% | -48.5% (active) | 19.8% | 6.74% (active) | 4.75% (active) | 7.16% (active) | 1.09% (active) |
| C[C@@H](C(=O)NCCCC#Cc1cnc(Nc2ccc(C#N)cc2)nc1NC1CC1)N(C)C(=O)/C=C/CN(C)C | 14.9% | 55.9% | 66.3% | 38.7% | 41.1% | 29.3% | 59% | 78.2% | 54.9% | 32.3% | 24.5% | 42.1% | 17.3% | 27.7% | 64.5% | 17.7% |
| CS(=O)(=O)Nc1ccc(C(=O)NC(C(=O)NO)c2ccc(-c3cccc(F)c3)cc2)cc1 (stereo not drawn) | 82.8% | 97.3% | 31.6% | 70.9% | 39.6% | 64.7% | 73% | 66.6% | 82.4% | 94.1% | 54.5% | 51.2% | 66.7% | 39.1% | 62.6% | 58.2% |
| O=C1/C(=C/c2cccc(O)c2)COc2ccc(O)cc21 | -10.6% (active) | 68.7% | 105% | 98.1% | 78.1% | 55.5% | 101% | 96.7% | 86.8% | 98.1% | 60.3% | 9.65% (active) | 14% | 10.1% | 103% | 20.9% |
| Cc1ccc(N=NC2C(=O)N(c3ccc(Cl)cc3)N(c3ccc(Cl)cc3)C2=O)cc1 | 78.1% | 98.2% | 99.8% | 102% | 95.8% | 93.3% | 102% | 98.9% | 83.2% | 95.2% | 103% | 96.4% | 85.5% | 97.2% | 109% | 90.3% |
| COc1ccc2sc3c(NCCCN)nc4ccccc4c3c(=O)c2c1 | -6.79% (active) | 0.199% (active) | 82.8% | 34.5% | 58.6% | -22.4% (active) | 70.9% | 68.3% | -32.6% (active) | 82.1% | -79% (active) | -75% (active) | -74.2% (active) | -84.1% (active) | -67.1% (active) | -54.6% (active) |
| COc1cccc2c1C=C1CCCCC3=Cc4c(OC)cccc4OC13O2 | 42.6% | 53.1% | 63.9% | 57.7% | 57.5% | 14.2% | 42.8% | 16.5% | 40.3% | 64% | -15.8% (active) | 27.2% | 26.5% | 22.1% | 71.1% | 32.3% |
| COC(=O)/C(CCC=C(C)C)=C1\[C@@H](OC(C)=O)C[C@@]2(C)[C@H]1C[C@@H](O)[C@H]1[C@@]3(C)CC[C@H](NCCO)[C@@H](C)[C@@H]3CC[C@@]12C | 101% | 101% | 104% | 107% | 99.4% | 105% | 93.3% | 101% | 103% | 114% | 98.9% | 97% | 98.8% | 105% | 106% | 103% |

— PubChem BioAssay (NCI)
